# The full list was thinned out, with hits kept by preference.
# Cycloheximide cs: counter-screen hit for Shiga toxin inhibitors, cycloheximide | 12% of 300,000 active | cell reporter, cycloheximide protein synthesis inhibition counterscreen | max response, % | AID 2314; in the data active = max response mostly above about 13%, no sharp cut-off; inactive = mostly below about 14%; also: read at 38.3 µM for the half of the compounds with a filed dose; 0% is about no effect
# Shiga inhibitor: Shiga toxin inhibition. Vero cells, Shiga toxin protein synthesis inhibition reporter. inhibition, % at 38.7 µM. 9.2% of 290,000 active. AID 2315; in the data active = inhibition mostly above about 28%, no sharp cut-off; inactive = mostly below about 43%; also: 0% is about no effect
# LASV entry inh: inhibitors of Lassa virus binding or cell entry; Lassa virus pseudotype entry inhibition, cell reporter; Potency, µM (highest dose often 37.9 µM), for inactives: at the top dose activity change, negative = inhibition, hits mostly inhibitors; 1.2% of 300,000 active; AID 540256; calls by dose curve; tested in HEK293 cells; also: potency is read from the fitted curve at half-maximal effect; % is scaled to controls: 0 for no effect and ±100 for the full control effect; nearly all actives have a fitted effect of over 50% in size
# VACV mCherry inh: inhibitors of vaccinia virus infection (mCherry reporter signal); Vaccinia virus mCherry reporter infection, fluorescence; Potency, µM (titrated, usually from 36.5 µM), without a hit: top-dose activity change, negative = inhibition, most hits filed as inhibitors; 0.63% of 310,000 active; AID 720579; calls by dose curve; tested in A549 cells; also: potency is read from the fitted curve at half-maximal effect; % is scaled to controls: 0 for no effect and ±100 for the full control effect; nearly all actives have a fitted effect of over 35% in size
# Marburg entry inh: inhibitors of Marburg virus binding or cell entry. Potency, µM (top dose mostly 37.8 µM), inactives show at the highest dose activity change, negative = inhibition, hits mostly inhibitors. 1.8% of 300,000 active. Marburg virus pseudotyped entry inhibition, cell reporter; calls by dose curve; tested in HEK293 cells; also: potency is read from the fitted curve at half-maximal effect; % is scaled to controls: 0 for no effect and ±100 for the full control effect
# VACV Venus inh: inhibitors of vaccinia virus (Venus reporter). Vaccinia virus Venus reporter expression, fluorescence. Potency, µM (doses to about 36.5 µM), for inactives: at the top dose activity change, negative = inhibition, most hits filed as inhibitors. 0.46% of 330,000 active; calls by dose curve; tested in A549 cells; also: potency is read from the fitted curve at half-maximal effect; % is scaled to controls: 0 for no effect and ±100 for the full control effect; nearly all actives have a fitted effect of over 30% in size
# * = called active by the depositor; i = inactive; ? = inconclusive; . = not tested or not shown; + = active, no number; ! = a repeat was not active; [ ] = another dose, or the depositor's remark.
SMILES,Cycloheximide cs,Shiga inhibitor,LASV entry inh,VACV mCherry inh,Marburg entry inh,VACV Venus inh
C=CCOc1c(OC)cc(/C=N/Nc2cccc(C(=O)O)c2)c(Br)c1Br,50*,187*,0%,i,?,-13%
Cc1cc(N/N=C/c2ccco2)c2ccccc2n1,7,61,5%,.,10%,.
O=[N+]([O-])c1cccc(/C=C/c2nc3ccc([N+](=O)[O-])cc3[nH]2)c1,19*,41,?,.,7%[46.1 µM],?
O=C(CSc1nc2ccccc2c(=O)n1-c1ccccc1)N/N=C/C=C/c1ccccc1[N+](=O)[O-],15,0,.,.,.,.
COc1ccc(OC)c(/C=N/NC(=O)CCN2CCN(C(c3ccccc3)c3ccccc3)CC2)c1,5,22,?,?,10µM*,?
COc1ccc(OC)c(CNC(=O)C2CCN(S(=O)(=O)c3ccc4[nH]c(=O)oc4c3)CC2)c1,.,.,1%[46.1 µM],5%,.,-8%
Cc1ccc(-c2cc(C(=O)N3CCN(c4ccccc4O)CC3)c3ccccc3n2)cc1,.,.,?,-3%,?,-21%
COc1cc(NC(=O)c2nnn(CC(=O)Nc3ccccc3)c2N)cc(OC)c1,.,.,9%[46.1 µM],-16%,.,-27%
O=C(N/N=C/c1c(Cl)[nH]c2ccccc12)c1ccc2c(c1)OCCO2,55*,60*,?,-15%,?,-7%
O=C(NCCCCCCNC(=O)ON=C1CCCCC1)ON=C1CCCCC1,27*!,27*!,.,-1%[60.7 µM],.,-16%[60.7 µM]
COc1ccc(CN2CCc3c(c(=O)n4ncc(C(=O)N5CCN(c6ccc(F)cc6)CC5)c4n3C)C2)cc1,.,.,-18%[46.1 µM],-22%,.,-16%[7.34 µM]
COc1ccccc1N=Nc1c(C)[nH][nH]c1=O,11,35,-11%,i,8%,-22%
C/C(CCN1CCc2nc(-c3ccccc3)c(-c3ccccc3)cc2C1)=N\O[C@H](C)CN1CCCCc2nc(C)c(C)cc21,.,.,.,.,25%[14.2 µM],.
CC(C)=CCC/C(C)=C/CO/N=C1\C[C@@H](O)[C@@H](O)[C@@H]2[C@@H]3C(=O)N(Cc4ccccc4)C(=O)[C@@H]3CC[C@H]12,.,.,.,.,3%[14.2 µM],.
C=C(C)COc1ccc(-c2ncncc2-c2ccc(Br)cc2)c(O)c1,-2,-3,?,-13%,?,-20%
O=C(Cn1cnc2ccccc2c1=O)NCCC(=O)Nc1ccccc1C(F)(F)F,-3,2,-10%,i,0%[46.1 µM],-6%
COc1cccc(CNC(=O)c2cc3oc4ccccc4c3n2C)c1OC,8,23,5.6µM*,-19%[1.46 µM],?,-14%
C[C@@H]1CN([C@@H](C)CO)C(=O)CCCn2nncc2CO[C@H]1CN(C)Cc1cccc(O)c1,.,.,.,-13%,.,-23%
Cc1nc(C(C)N(C)Cc2nc(-c3ccc4c(c3)OCO4)no2)c(C)s1 (stereo unspecified),51*,45,7%,-11%,?,-4%
Cc1c(Cl)cccc1NC(=S)NNS(=O)(=O)c1ccc([N+](=O)[O-])cc1,4,-11,-1%,10µM*,9%,?
Cc1ccc(C(=O)NC(C(=O)NC2CCCC2)c2ccccc2)cc1 (stereo unspecified),-3,-1,-8%[46.1 µM],i,-1%[46.1 µM],0%
CC(=O)Nc1ccc(S(=O)(=O)N2CCN(c3ccc(C)c(C)c3)CC2)cc1,.,.,3%[46.1 µM],-14%,10%[46.1 µM],-16%
O=C(Nc1cccc(Cl)c1N1CCOCC1)c1cccs1,2,5,.,.,.,.
CN(C(=O)Nc1cnccc1C(F)(F)F)C1CCCCC1,-1,-15,14%[46.1 µM],-16%,-2%[46.1 µM],-11%
O=c1c2ccccc2nnn1COc1ccc(F)cc1Cl,41*,55*,8%,-2%,?,-2%
SMILES,Cycloheximide cs,Shiga inhibitor,LASV entry inh,VACV mCherry inh,Marburg entry inh,VACV Venus inh
Cc1[nH]c2ccccc2c1C(=O)CSc1ccccc1,28*,4,7%,-4%,?,-15%
Cc1cc(C)cc(NC2=CC(c3cccc(F)c3)N(c3cc(C)cc(C)c3)C2=O)c1 (stereo unspecified),.,.,0%[46.1 µM],-2%,-2%[46.1 µM],-5%
CCN1C(=O)/C(=C/N2CCc3ccccc3C2)SC1=S,16*,31,5%,-6%[7.34 µM],28%[46.1 µM],-9%[7.34 µM]
CCOC(=O)c1c(C=O)c2sc(C)cc2n1C,22*,59,4%,-15%,26%[46.1 µM],-15%
CCOc1ccc(CCNC(=O)Cn2nc(CC)n3c(cc4ccccc43)c2=O)cc1,.,.,.,3%,?,-7%
Cc1ccc2nc(NC(=O)C3CCCN(S(=O)(=O)c4cnc[nH]4)C3)sc2c1 (stereo unspecified),43*,+,-23%,-10%,13%,-13%
CN(C)c1nc(N(C)C)nc(N(C#N)CN2C(=O)c3ccccc3S2(=O)=O)n1,-1,-16,-4%,-20%,11%,0%
CCOC(=O)c1cc(NC(=O)c2ccoc2C)cc(C(=O)OCC)c1,17*,19,7%,i,-12%,-10%
CCCCOc1ccc(C(=O)Nc2cccc(C)n2)cc1,43*,74*,?,-15%,?,-11%
N#C/C(=C(/O)c1cccc(F)c1)c1nc2ccccc2s1,12*,8,.,.,.,.
COc1cccc(-c2nc3ccc(C(=O)NC(C)Cc4cccnc4)cc3o2)c1 (stereo unspecified),29*,28*,.,.,.,.
Cn1c(=NC(=O)C2=NNC(=O)CC2)sc2ccccc21,28*,45*,6%,-14%,0%[46.1 µM],-9%
O=C(NCCc1ccc(F)cc1)NC12CC3CC(CC(C3)C1)C2,64*,120*,.,.,.,.
Cc1nn2c(N)c(-c3ccccc3)cnc2c1-c1ccc(Cl)cc1,38*,112*,?,-13%,?,-27%
CC1CCCN(C(=O)CSc2nc3ncccc3[nH]2)C1 (stereo unspecified),15*,33*,-7%,4%,14%[46.1 µM],-1%
Cc1nc2c(c(C)nn2-c2ccccc2)c(C)c1CCC(=O)Nc1ccc(F)cc1,.,.,25%[46.1 µM],0%,-8%[46.1 µM],-11%
CCOC(=O)Cn1nnc(-c2ccccc2)n1,-3,11,22%,-1%,14%,-11%
CCOc1ccc(CCNC(=O)CCN2N=C(c3ccc(OC)cc3)CCC2=O)cc1OCC,.,.,?,-13%,.,-14%
Cc1ccc(C)c(NC(=O)c2cc3ccccc3o2)c1,51*,75*,.,.,.,.
COC(=O)CCC(=O)Nc1nc(-c2ccccc2)cs1,.,.,.,-4%,.,-21%
COc1ccccc1-c1cc(C(=O)NC(C)c2ccccc2)no1 (stereo unspecified),7,-18,22%[14.3 µM],-5%,-10%,1%
Cc1ccc(Cl)cc1NC1=C/C(=N\S(=O)(=O)c2cccs2)c2ccccc2C1=O,-1,-10,6.5µM*,25µM*,?,?
Cc1nc(-c2cccc(NC(=O)C3CCCCC3)c2)cs1,9,36*,.,.,.,.
COc1cccc(C2c3[nH]c4ccccc4c3C[C@H]3C(=O)N(c4ccccc4C(=O)N4CCC(C(=O)O)CC4)C(=O)N23)c1 (stereo partly specified),2,-9,.,-14%,.,-8%
COc1ccccc1N/C=C/c1onc(C)c1[N+](=O)[O-],21,19,.,?,.,-9%
COC(=O)c1ccc2c(c1O)C(=O)c1ccccc1C2=O,39*,64*,?,.,?,.
N#Cc1c(N2CCCC2)nc(N)c2c(N)nc(N3CCCC3)cc12,31*,47*,?,?,?,?

# High-throughput results (PubChem)
